Hits are enriched below; roughly 2.8% of the tested compounds scored in any of these assays.
HIF-2a inh: HIF-2a reporter inhibitors, primary screen, luminescence, 786-0 RCC cells; 786-0 RCC cells HIF-2a reporter, luciferase luminescence, overnight; inhibition, % at 18.8 µM; 0.72% of 360,000 active; AID 624352, 2012;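 active means inhibition of the luminescence signal of 40% or more relative to plate controls, in a single-dose primary screen at 18.75 µM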
Peg3 promoter: Peg3 promoter-driven luciferase inhibitors, primary screen, cell-based, HeLa, luciferase luminescence. HeLa PEG-Prom luciferase reporter, overnight. inhibition, % at 20 µM. 1.7% of 360,000 active;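 active means inhibition of at least 50% at 20 µM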
CF NFkB inh: inhibitors of PAF-induced NF-kB signaling, primary screen, cell-based, GFP fluorescence, uHTS; 0.86% of 360,000 active; inhibition, % at 5 µM; KKLEB NF-kB-GFP reporter, GFP fluorescence overnight;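 active means at least 50% inhibition at 5 µM, scaled per plate between neutral and stimulator controls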;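 further: PAF is a Pseudomonas aeruginosa culture filtrate used as stimulus; plate controls were PAF-stimulated DMSO wells for no effect and unstimulated DMSO wells for full effect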
TRPM1 prom inh: inhibitors of MITF-dependent TRPM1 promoter reporter, primary screen, cell-based, SK-MEL-5, single point, luciferase | AID 488899, 2010 | inhibition, % at 12.5 µM | 0.83% of 330,000 active | SK-MEL-5 TRPM1 promoter luciferase, 24 h;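 active means mean inhibition across replicates of 60% or more, whatever share of single replicates reaches that level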
KKLEB tox: cytotoxicity in KKLEB CF airway cells, primary screen, cytotoxicity control for CF NF-kB inhibitor project, cell-based, uHTS, fluorescence assay plates; activity change (cytotoxicity), % at 5 µM; 0.36% of 360,000 active; KKLEB CF airway cells viability, ATPlite luminescence, overnight; active compounds read low; cells stimulated with P. aeruginosa culture filtrate; AID 602141, 2011;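 active means corrected activity change at or below -50% at 5 µM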
Beta2AR agonist: beta2AR agonists driving receptor internalization, primary screen, cell-based, FAP fluorogen, flow cytometry. 0.43% of 340,000 active. Am2.2-beta2AR cells. AID 504454, 2011. response, % (concentration not given with the values);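 active means response above a set limit, near 3 SD of response in nonfluorescent compounds, cut at about 42% in these data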
Target sequence (P07550 whole entry, looked up): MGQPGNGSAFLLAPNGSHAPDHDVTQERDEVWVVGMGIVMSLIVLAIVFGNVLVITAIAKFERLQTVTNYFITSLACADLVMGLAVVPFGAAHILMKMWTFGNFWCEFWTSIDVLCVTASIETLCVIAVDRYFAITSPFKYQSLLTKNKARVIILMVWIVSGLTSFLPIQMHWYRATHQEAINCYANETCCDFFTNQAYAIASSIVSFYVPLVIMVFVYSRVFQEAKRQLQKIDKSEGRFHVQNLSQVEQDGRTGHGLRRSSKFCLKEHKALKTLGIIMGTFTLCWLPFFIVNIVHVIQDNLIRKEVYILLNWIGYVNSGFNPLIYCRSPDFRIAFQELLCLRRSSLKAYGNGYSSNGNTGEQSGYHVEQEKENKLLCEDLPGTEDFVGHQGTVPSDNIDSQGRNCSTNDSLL
Numbers without * were called inactive.

For O=S1(=O)CC(N2CCSCC2)CN1Cc1cn(Cc2ccc(F)cc2)nn1 (stereo unspecified) the results were HIF-2a inh 4.
COc1ccc(NC(=O)CCC(=O)N/N=C/c2ccc([N+](=O)[O-])s2)cc1 was read as HIF-2a inh 0, Peg3 promoter 19, CF NFkB inh 6, TRPM1 prom inh 72*, KKLEB tox -6 and Beta2AR agonist 4.
`Cc1cc(C(=O)COC(=O)c2ccc[nH]c2=O)c(C)n1-c1ccccc1` gave HIF-2a inh 44*, Peg3 promoter -13, CF NFkB inh -2, TRPM1 prom inh -26, KKLEB tox -11 and Beta2AR agonist -3.
Screening COCCNC(=O)C[C@@H]1C[C@H]2c3cc(NC(=O)Nc4ccc(F)cc4)ccc3O[C@H]2[C@H](CO)O1 returned HIF-2a inh 3, Peg3 promoter 17, CF NFkB inh 10 and KKLEB tox 18.
`Cc1nn(C)c(=O)n1N(C)c1ncc(C(F)(F)F)cc1Cl` gave HIF-2a inh 14, Peg3 promoter 67*, CF NFkB inh -4, TRPM1 prom inh -4, KKLEB tox -25 and Beta2AR agonist 1.
CC(=NNc1nc2ccccc2o1)c1cc2ccccc2cn1 was read as HIF-2a inh -57, Peg3 promoter 89*, CF NFkB inh -10, TRPM1 prom inh 58, KKLEB tox -7 and Beta2AR agonist -134.
Screening COc1ccc(C(=O)NCCN(C)C)c2nc3ccccc3cc12 returned HIF-2a inh 1, Peg3 promoter 92*, CF NFkB inh -154, TRPM1 prom inh 95*, KKLEB tox 8 and Beta2AR agonist -9.
`COc1ccc(C(=O)/C=C2\C(=O)Nc3ccc(Br)cc32)cc1` gave HIF-2a inh -43, Peg3 promoter 76*, CF NFkB inh 11, TRPM1 prom inh 1, KKLEB tox -14 and Beta2AR agonist 2.
For Oc1ccc(CCNc2c3ccccc3nc3ccccc23)cc1O the results were HIF-2a inh 54*, Peg3 promoter 109*, CF NFkB inh -80, TRPM1 prom inh 72*, KKLEB tox -26 and Beta2AR agonist -1.
For Cc1nc(-c2ccc3c(c2)OCCO3)cs1 the results were HIF-2a inh -196, Peg3 promoter -227, CF NFkB inh 9, TRPM1 prom inh -30, KKLEB tox -1 and Beta2AR agonist 3.
Screening Cc1cc(NC(=S)NC(=O)c2ccccc2)ccc1-c1cc2ccccc2oc1=O returned HIF-2a inh 8, Peg3 promoter 0, CF NFkB inh 56*, TRPM1 prom inh 43, KKLEB tox -61* and Beta2AR agonist -8.
For Nc1ccc(Oc2cccc(Oc3ccc(N)cc3)c2)cc1 the results were HIF-2a inh 90*, Peg3 promoter 30, CF NFkB inh -12, TRPM1 prom inh 81*, KKLEB tox 9 and Beta2AR agonist -5.
For Cc1cc(C)n(-c2nc(NCCCN(C)C)c3c4c(sc3n2)CCCC4)n1 the results were HIF-2a inh -132, Peg3 promoter 48, CF NFkB inh 21, KKLEB tox -21 and Beta2AR agonist 20.
O=C(COC(=O)c1cc(Br)ccc1O)NCCC1=CCCCC1 was read as HIF-2a inh 15, Peg3 promoter 10, CF NFkB inh 6 and KKLEB tox -5.
Nc1ccc(-c2nc3ccccc3o2)cc1 was read as HIF-2a inh -130, Peg3 promoter -306, CF NFkB inh -16, TRPM1 prom inh 0, KKLEB tox -2 and Beta2AR agonist -51.
CN(C(=O)COC(=O)COc1ccc2ccccc2c1)c1ccccc1 was read as HIF-2a inh 23, Peg3 promoter -5, CF NFkB inh 2 and KKLEB tox 2.
Screening COc1cc(O)ccc1/C=N/NC(=O)c1ccc([N+](=O)[O-])cc1 returned HIF-2a inh 16, Peg3 promoter 6, CF NFkB inh 2, TRPM1 prom inh -3, KKLEB tox -11 and Beta2AR agonist -2.
For O=C1Nc2ccc(Br)cc2C12NNc1ccccc1O2 (stereo unspecified) the results were HIF-2a inh -26, Peg3 promoter 67*, CF NFkB inh -83, TRPM1 prom inh 16, KKLEB tox 7 and Beta2AR agonist -400.
For O=C(NC(=S)Nc1ccc2c(c1)OCCO2)c1ccco1 the results were HIF-2a inh -200, Peg3 promoter -223, CF NFkB inh 3, TRPM1 prom inh -82, KKLEB tox -6 and Beta2AR agonist -9.
`c1ccc(OCCNc2ccn3nc(-c4ccco4)cc3n2)cc1` gave HIF-2a inh -255, Peg3 promoter -207, CF NFkB inh 7 and KKLEB tox -12.
Screening COCc1cccc(-c2csc(C(NC(C)=O)c3ccc(F)c(F)c3)n2)c1 (stereo unspecified) returned HIF-2a inh -3, Peg3 promoter 13, CF NFkB inh -16 and KKLEB tox -7.
CCOc1ccc(OCCC(=O)NNC(=O)c2cc(OC)c(OC)c(OC)c2)cc1 was read as HIF-2a inh 3, Peg3 promoter 3, CF NFkB inh 4, TRPM1 prom inh 5, KKLEB tox 10 and Beta2AR agonist 83*.
`COc1ccc(Nc2cc(C(=O)NCCCN3CCOCC3)c3ccccc3n2)cc1` gave HIF-2a inh -18, Peg3 promoter -13, CF NFkB inh 0, TRPM1 prom inh 21, KKLEB tox -4 and Beta2AR agonist 6.
CCOCC(=O)Nc1cccc(C(=O)OCC)c1 was read as HIF-2a inh -3, Peg3 promoter 3, CF NFkB inh -18, TRPM1 prom inh 5, KKLEB tox -2 and Beta2AR agonist 5.
`O=C(/C=C/c1ccc([N+](=O)[O-])cc1)NCc1ccccn1` gave HIF-2a inh 11, Peg3 promoter 18, CF NFkB inh 0, TRPM1 prom inh 6, KKLEB tox -6 and Beta2AR agonist -3.
`Cc1ccc(N2C(=O)CSC2c2ccc3c(c2)OCO3)cc1` (stereo unspecified) gave HIF-2a inh 5, Peg3 promoter 7, CF NFkB inh 7, TRPM1 prom inh -1, KKLEB tox -4 and Beta2AR agonist -4.
`CCOC(=O)C(=O)Nc1cccc(C(=O)OCC)c1` gave HIF-2a inh 14, Peg3 promoter 0, CF NFkB inh -21, TRPM1 prom inh 0, KKLEB tox -2 and Beta2AR agonist 64*.
